Among the data in PubChem BioAssay (NCATS) are outcome, Potency and activation values, retold here.

For assay [1], the target named is phosphoglycerate mutase (Leishmania major) (UniProt Q4Q090). Briefly: qHTS Validation Assay to Find Inhibitors of Phosphoglycerate Mutase (AID 504548).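 Also: end-point luminescence from Kinase-GloPlus after the PGAM reaction.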 The settings on record: biochemical enzyme activity; series mostly up to 57.5 µM. The gist of the method: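 Inhibition of L. major PGAM was assessed by Kinase-GloPlus luminescence following a 45-minute room-temperature reaction with enzyme at 1.25nM final.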
phosphoglycerate mutase (Leishmania major), sequence (Q4Q090 1-553): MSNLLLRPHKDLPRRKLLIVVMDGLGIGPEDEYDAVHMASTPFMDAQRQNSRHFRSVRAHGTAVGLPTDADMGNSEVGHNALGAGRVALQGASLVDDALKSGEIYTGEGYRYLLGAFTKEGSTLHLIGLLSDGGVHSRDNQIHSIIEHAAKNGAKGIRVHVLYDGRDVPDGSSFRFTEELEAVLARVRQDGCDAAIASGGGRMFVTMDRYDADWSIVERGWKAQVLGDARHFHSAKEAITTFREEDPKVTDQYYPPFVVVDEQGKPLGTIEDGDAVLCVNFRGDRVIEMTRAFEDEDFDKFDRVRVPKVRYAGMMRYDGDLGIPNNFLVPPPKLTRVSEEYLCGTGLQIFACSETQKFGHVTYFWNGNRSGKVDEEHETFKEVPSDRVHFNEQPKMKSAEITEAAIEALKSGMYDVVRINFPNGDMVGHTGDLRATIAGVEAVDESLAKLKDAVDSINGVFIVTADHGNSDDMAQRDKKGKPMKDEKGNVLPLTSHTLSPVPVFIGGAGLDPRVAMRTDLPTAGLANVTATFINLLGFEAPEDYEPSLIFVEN
Background: Quantitative high-throughput screening tests each substance at several concentrations.

Assay [2] concerns the target Ubiquitin carboxyl-terminal hydrolase 1 (Homo sapiens) (UniProt O94782). Briefly: Inhibitors of USP1/UAF1: Pilot qHTS (AID 504865). Also: nearly all actives have a fitted effect of over 35% in size. Also: potency is read from the fitted curve at half-maximal effect. As to conditions: purified USP1/UAF1, Ub-rhodamine cleavage fluorescence; series mostly up to 114 µM. The gist of the method:
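Enzyme-free wells gave the negative control, while test wells held 1nM USP1/UAF1 preincubated with compound for 15 min at room temperature. Ub-Rho at 150nM final started the reaction, and fluorescence at 480/540 nm was recorded kinetically.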

A short description of assay [3]: qHTS for Inhibitors of ATXN expression: Validation (AID 588378). Also: nearly all actives have a fitted effect of over 75% in size. Also: potency is read from the fitted curve at half-maximal effect. The settings on record: cell-based ATXN2 expression reporter assay, luminescence; series mostly up to 57.1 µM. The method in brief: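 After a 2 h attachment and 24 h compound incubation, HEK293-ATXN2-FFLuc wells are read for fluorescence at 405 nm excitation/525 nm emission as a viability measure, then for Bright-Glo luminescence reflecting ATXN2 expression.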

The target of assay [4] is Bile acid receptor (Homo sapiens) (UniProt Q96RI1). Kind of assay: qHTS assay for small molecule antagonists of farnesoid X receptor signaling (AID 588526; calls by dose curve). As to conditions: HEK293T FXR-UAS-bla, beta-lactamase ratio, antagonist mode; series mostly up to 76.7 µM. The method in brief:
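Antagonist mode: titrated compounds tested against chenodeoxycholic acid stimulation (normalized to 50 uM CDCA and DMSO) in GeneBLAzer HEK293T cells for 16 h. Beta-lactamase read by CCF4 fluorescence; IC50 from Hill fits.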

The target in assay [5] is Glucocorticoid receptor (Homo sapiens) (UniProt P04150). Briefly: qHTS assay for small molecule agonists of glucocorticoid receptor signaling (AID 588532; active = well fitted curve in the direction sought with a large enough effect in the signal ratio, with a control signal flat; the % refers to the signal ratio). As to conditions: HeLa MMTV-bla, beta-lactamase ratio, agonist, 18 h; active compounds read high; percent of dexamethasone control, DMSO zero. The method in brief:
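Cells were plated and rested 3-5 h at 37 C, compounds were added in titration and incubated 18 h, then CCF4 substrate was loaded for 2 h at RT before reading blue/green fluorescence. EC50 came from Hill-equation fitting.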

Assay [6] shares this target. Briefly: qHTS assay for small molecule antagonists of glucocorticoid receptor signaling (AID 588533; active = well fitted inhibition curve with a large enough effect in the signal ratio, with a control signal flat, not every such curve was filed as active; the % refers to the signal ratio;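 also: cells stimulated with 2 nM dexamethasone as agonist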). As to conditions: HeLa MMTV-bla, GRE beta-lactamase ratio, antagonist mode, 18 h; series mostly up to 76.8 µM. The method in brief:
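Antagonist-mode qHTS: compound titrations added to GRE-bla HeLa cells, then dexamethasone 2 nM final; 18 h, 37 C. CCF4 FRET fluorescence normalized to dexamethasone and DMSO; IC50 from Hill fit.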

Assay [7] addresses DNA dC->dU-editing enzyme APOBEC-3G (Homo sapiens) (UniProt Q9HC16). Kind of assay: qHTS for inhibitors of Vif-A3G interactions: Validation (AID 588379). The settings on record: Vif-A3G protein interaction assay; series mostly up to 46.1 µM. The method in brief:
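Yellow fluorescence (Ex 488, Em 500-530) of Vif-coexpressing HeLa A3G-eYFP cells, scanned by Acumen cytometer, reports blocked A3G degradation. Cells plated at 700/well overnight at 37 deg C before compound addition, then a further overnight compound incubation at 37 deg C.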

Assay [8] has as its target Estrogen receptor (Homo sapiens) (UniProt P03372). Kind of assay: qHTS assay for small molecule agonists of estrogen receptor alpha signaling (AID 588514; calls by dose curve; also: nearly all actives have a fitted effect of over 70% in size). The settings on record: ER-alpha-UAS-bla HEK293, beta-lactamase ratio, 18 h, percent of full estradiol response, vehicle zero; series mostly up to 76.8 µM. The gist of the method:
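EC50 and efficacy came from Hill fits of beta-lactamase reporter signal (CCF4 dye, 2 h at room temperature) scaled between DMSO and 20 nM 17-beta-estradiol. Agonist mode: HEK293 ER-alpha-UAS-bla cells in charcoal/dextran-stripped serum medium, 18 h compound exposure at 37 C.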

Structures are written as SMILES. A number with no mark means an inactive call. Inconclusive results are not listed. A call without a number means that no potency is given here. Calls of active or inactive are those of the source. Unless noted, calls follow the shape of the dose curve; as a rule, active = well fitted curve in the direction sought with a large enough effect; inconclusive = small, poorly fitted or top-dose-only effect, or another doubt; inactive = no such curve, though single readings can be large; an effect the other way counts as inactive or inconclusive.

Bile acid receptor (Homo sapiens), sequence (Q96RI1 whole entry, looked up): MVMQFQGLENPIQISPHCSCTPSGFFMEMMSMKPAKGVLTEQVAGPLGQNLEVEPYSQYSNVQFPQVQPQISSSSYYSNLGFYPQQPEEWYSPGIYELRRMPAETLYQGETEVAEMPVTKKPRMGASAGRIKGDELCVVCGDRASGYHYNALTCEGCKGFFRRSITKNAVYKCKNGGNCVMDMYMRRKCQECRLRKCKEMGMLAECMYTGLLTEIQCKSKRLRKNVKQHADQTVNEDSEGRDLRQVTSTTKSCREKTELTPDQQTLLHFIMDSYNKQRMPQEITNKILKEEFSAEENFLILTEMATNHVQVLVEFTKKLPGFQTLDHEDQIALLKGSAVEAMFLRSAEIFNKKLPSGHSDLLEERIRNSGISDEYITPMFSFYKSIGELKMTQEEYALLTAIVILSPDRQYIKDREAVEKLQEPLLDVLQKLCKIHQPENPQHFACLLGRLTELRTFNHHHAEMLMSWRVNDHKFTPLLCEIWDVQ
Glucocorticoid receptor (Homo sapiens), sequence (P04150 whole entry, looked up): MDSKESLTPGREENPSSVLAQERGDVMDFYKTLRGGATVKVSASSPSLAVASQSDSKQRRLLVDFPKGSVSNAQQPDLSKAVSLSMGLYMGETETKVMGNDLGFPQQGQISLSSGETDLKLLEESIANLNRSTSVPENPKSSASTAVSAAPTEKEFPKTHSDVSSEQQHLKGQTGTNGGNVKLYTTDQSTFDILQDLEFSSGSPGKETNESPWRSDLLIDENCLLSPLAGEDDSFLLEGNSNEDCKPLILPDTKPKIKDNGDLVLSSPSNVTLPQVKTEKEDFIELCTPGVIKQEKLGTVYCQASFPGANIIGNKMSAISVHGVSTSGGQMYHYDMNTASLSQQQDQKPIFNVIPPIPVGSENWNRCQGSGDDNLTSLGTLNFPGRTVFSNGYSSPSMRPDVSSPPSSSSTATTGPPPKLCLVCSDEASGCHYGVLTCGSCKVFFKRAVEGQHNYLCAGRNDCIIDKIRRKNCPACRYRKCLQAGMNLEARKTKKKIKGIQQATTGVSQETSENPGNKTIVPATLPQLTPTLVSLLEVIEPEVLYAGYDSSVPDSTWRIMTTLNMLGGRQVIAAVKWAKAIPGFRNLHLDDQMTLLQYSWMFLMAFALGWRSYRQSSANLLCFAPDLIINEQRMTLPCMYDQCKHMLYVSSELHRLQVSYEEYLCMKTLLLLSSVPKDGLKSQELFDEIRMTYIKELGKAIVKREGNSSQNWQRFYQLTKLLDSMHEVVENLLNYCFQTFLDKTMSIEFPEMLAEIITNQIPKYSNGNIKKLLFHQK
Ubiquitin carboxyl-terminal hydrolase 1 (Homo sapiens), sequence (O94782 whole entry, looked up): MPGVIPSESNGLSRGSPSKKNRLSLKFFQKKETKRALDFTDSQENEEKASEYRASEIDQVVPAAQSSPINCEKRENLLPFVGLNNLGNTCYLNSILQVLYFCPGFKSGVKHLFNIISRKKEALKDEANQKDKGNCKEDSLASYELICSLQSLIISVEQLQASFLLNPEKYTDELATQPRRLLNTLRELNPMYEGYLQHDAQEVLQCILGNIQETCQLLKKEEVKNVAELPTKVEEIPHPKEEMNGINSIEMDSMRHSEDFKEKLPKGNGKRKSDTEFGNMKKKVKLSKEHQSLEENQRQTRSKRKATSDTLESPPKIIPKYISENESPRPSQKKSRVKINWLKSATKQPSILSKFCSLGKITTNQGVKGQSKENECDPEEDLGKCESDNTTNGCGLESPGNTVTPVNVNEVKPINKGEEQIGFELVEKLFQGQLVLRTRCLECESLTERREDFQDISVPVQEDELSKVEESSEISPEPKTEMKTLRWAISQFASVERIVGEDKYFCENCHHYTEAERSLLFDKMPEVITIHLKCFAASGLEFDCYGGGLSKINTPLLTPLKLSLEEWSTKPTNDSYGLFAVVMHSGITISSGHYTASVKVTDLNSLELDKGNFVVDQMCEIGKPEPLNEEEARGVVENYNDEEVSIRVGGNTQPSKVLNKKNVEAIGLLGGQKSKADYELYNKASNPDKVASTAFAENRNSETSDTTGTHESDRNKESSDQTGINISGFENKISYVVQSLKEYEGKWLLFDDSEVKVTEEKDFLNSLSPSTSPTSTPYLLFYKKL
DNA dC->dU-editing enzyme APOBEC-3G (Homo sapiens), sequence (Q9HC16 whole entry, looked up): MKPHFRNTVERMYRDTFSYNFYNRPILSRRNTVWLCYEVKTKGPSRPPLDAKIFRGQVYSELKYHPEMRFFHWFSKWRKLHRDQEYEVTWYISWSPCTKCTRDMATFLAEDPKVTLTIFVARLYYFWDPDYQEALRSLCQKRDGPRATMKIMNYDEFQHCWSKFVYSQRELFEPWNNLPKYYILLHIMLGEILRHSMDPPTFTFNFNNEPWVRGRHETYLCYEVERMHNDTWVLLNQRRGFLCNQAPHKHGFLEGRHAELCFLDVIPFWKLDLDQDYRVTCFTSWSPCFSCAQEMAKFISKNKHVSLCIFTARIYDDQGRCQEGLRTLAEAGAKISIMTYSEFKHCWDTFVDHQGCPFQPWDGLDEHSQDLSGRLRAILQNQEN
Estrogen receptor (Homo sapiens), sequence (P03372 whole entry, looked up): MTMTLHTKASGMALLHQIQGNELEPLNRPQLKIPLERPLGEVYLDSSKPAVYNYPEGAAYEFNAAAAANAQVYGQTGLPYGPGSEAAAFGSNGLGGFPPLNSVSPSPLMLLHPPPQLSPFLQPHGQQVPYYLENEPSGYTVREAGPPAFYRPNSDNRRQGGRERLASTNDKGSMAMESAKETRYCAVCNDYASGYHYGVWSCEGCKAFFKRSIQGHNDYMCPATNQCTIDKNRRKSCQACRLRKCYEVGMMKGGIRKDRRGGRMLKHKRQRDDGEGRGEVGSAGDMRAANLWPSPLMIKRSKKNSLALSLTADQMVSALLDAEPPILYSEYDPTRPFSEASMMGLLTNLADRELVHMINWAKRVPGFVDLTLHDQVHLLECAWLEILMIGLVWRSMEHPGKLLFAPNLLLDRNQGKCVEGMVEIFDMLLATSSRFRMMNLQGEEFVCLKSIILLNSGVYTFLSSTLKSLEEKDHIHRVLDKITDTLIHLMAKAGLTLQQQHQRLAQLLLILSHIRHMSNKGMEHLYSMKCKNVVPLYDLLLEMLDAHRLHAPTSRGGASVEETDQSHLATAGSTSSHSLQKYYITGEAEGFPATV

Regarding `N[C@@H](Cc1ccc(O)c(O)c1)C(=O)O`, the molecule was classed as inactive in assay [1], in assay [4] and in assay [6]. In addition, the Potency entry in assay [2] and in assay [3] was “inactive” each time. Also, the activation in assay [5] is -2.15%.

In the case of `COc1cc2nc(N3CCCN(C)CC3)nc(NC3CCN(Cc4ccccc4)CC3)c2cc1OC`, the call in assay [1] was inactive. The Potency in assay [3] is 7.94 µM (active).

For the molecule `OCc1ccc(-c2nn(Cc3ccccc3)c3ccccc23)o1`, the result in assay [1] was inactive.

For `CC(=O)[C@H]1CC[C@H]2[C@@H]3CCC4=CC(=O)CC[C@]4(C)[C@H]3CC[C@]12C`, the outcome in assay [1], in assay [7] and in assay [8] was inactive. Moreover, the Potency result in assay [3] is “inactive”.

Consider `O=P(O)(O)C(O)(Cc1cccnc1)P(=O)(O)O`, for which, in assay [2], the Potency result was “inactive”.

As for `CC1=C(C(=O)O)N2C(=O)[C@@H](NC(=O)C(N)c3ccccc3)[C@H]2SC1` (stereo partly drawn), the molecule was called inactive in assay [1]. The Potency result in assay [2] and in assay [3] was “inactive” each time.

Consider `Nc1nc(N)nc(-c2cc(Cl)ccc2Cl)n1`, for which the Potency entry in assay [2] was “inactive”.

For `CC(C)(Sc1cc(C(C)(C)C)c(O)c(C(C)(C)C)c1)Sc1cc(C(C)(C)C)c(O)c(C(C)(C)C)c1`, the Potency entry in assay [2] was “inactive”.

Take `N[C@@H](C(=O)N[C@@H]1C(=O)N2C(C(=O)O)=C(Cl)CS[C@H]12)c1ccccc1`: in assay [2], the Potency result was “inactive”.

As for `CN1CCN(c2c(F)cc3c(=O)c(C(=O)O)cn(CCF)c3c2F)CC1`, the Potency entry in assay [2] was “inactive”.

Regarding `Nc1nc(=S)c2[nH]cnc2[nH]1`, the Potency result in assay [2] was “inactive”.

With `Nc1[nH]c(=O)ncc1F`, the Potency entry in assay [2] was “inactive”.

In the case of `COc1ncnc(NS(=O)(=O)c2ccc(N)cc2)c1OC`, the Potency result in assay [2] was “inactive”.

`CCN1CCCC1CNC(=O)c1cc(S(N)(=O)=O)ccc1OC` (stereo not drawn): the molecule was called inactive in assay [1] and in assay [7]. Also, the Potency entry in assay [3] is “inactive”.

Take `CCN(CC)CCn1c(=O)c(Cc2ccc(OC)cc2)nc2ccccc21`: the result in assay [1] was inactive. In addition, the Potency entry in assay [3] was “inactive”.

With `CCN(CC)CC#CCOC(=O)C(O)(c1ccccc1)C1CCCCC1` (stereo not drawn), the molecule was called inactive in assay [1]. Besides, the Potency entry in assay [3] was “inactive”.

In the case of `COc1cc2ncnc(Nc3cccc(Cl)c3)c2cc1OC`, the result in assay [1] and in assay [7] was inactive. Further, the Potency result in assay [2] and in assay [3] was “inactive” in each case.

Regarding `CC1CC2C3CCC4=CC(=O)C=C[C@]4(C)[C@@]3(F)[C@@H](O)C[C@]2(C)[C@@]1(O)C(=O)CO` (stereo partly drawn), the molecule was classed as inactive in assay [1]. Besides, in assay [3], the Potency result is “inactive”.

For the molecule `O=C(O)C1CCCN(CCC=C(c2ccccc2)c2ccccc2)C1` (stereo not drawn), the call in assay [1] and in assay [7] was inactive. Further, the Potency result in assay [2] and in assay [3] was “inactive” throughout.

In the case of `O=S(=O)(O)CCS`, in assay [2], the Potency entry is “inactive”.

`NC(=O)c1ccc2[nH]ccc2c1`: in assay [1], the outcome was inactive. For the same molecule, the Potency entry in assay [2] and in assay [3] was “inactive” throughout.

For `NC(=O)c1cccc(N)c1`, the outcome in assay [1] and in assay [7] was inactive. In addition, the Potency result in assay [2] and in assay [3] was “inactive” throughout.

Turning to `COc1cnc(NS(=O)(=O)c2ccc(N)cc2)nc1`, the Potency result in assay [2] was “inactive”.

For the molecule `C#CCN[C@@H]1CCc2ccccc21`, the Potency result in assay [2] is “inactive”.

As for `CC(C)NCC(O)c1ccc(NS(C)(=O)=O)cc1` (stereo not drawn), the molecule was called inactive in assay [1]. The Potency result in assay [2] and in assay [3] was “inactive” each time.

As to `O=c1cc(O)c(Cl)c[nH]1`, in assay [2], the Potency entry is “inactive”.

For `CC(N)C12CC3CC(CC(C3)C1)C2` (stereo not drawn), the Potency entry in assay [2] was “inactive”.

For `CCCCS(=N)(=O)CCC(N)C(=O)O` (stereo not drawn), in assay [1], the molecule was classed as inactive. Besides, the Potency entry in assay [2] and in assay [3] was “inactive” in each case.

On to `O=NN(CCCl)C(=O)NC1CCCCC1`, for which the Potency result in assay [2] was “inactive”.

`Cc1cccc(Nc2ccncc2S(=O)(=O)NC(=O)NC(C)C)c1`: the Potency entry in assay [2] was “inactive”.

Regarding `Cc1ccc(S(=O)(=O)N[C@@H](Cc2ccccc2)C(=O)CCl)cc1`, in assay [1], the outcome was inactive. For the same molecule, the Potency in assay [2] was 44.7 µM (active); in assay [3], 22.4 µM (active).

As for `Nc1nc(N)c2nc(CNc3ccc(C(=O)NC(CCC(=O)O)C(=O)O)cc3)cnc2n1` (stereo not drawn), the call in assay [1] and in assay [6] was inactive. In addition, the Potency entry in assay [3] was “inactive”. Further, the activation in assay [5] was 7.7%.

For the molecule `COc1ccc(-c2ccc3cc(C(=O)O)ccc3c2)cc1C12CC3CC(CC(C3)C1)C2`, the Potency in assay [2] is 79.4 µM (active).

For the molecule `COc1nc(N)nc2c1ncn2[C@@H]1O[C@H](CO)[C@@H](O)[C@@H]1O`, the Potency in assay [2] is 22.4 µM (active).

As for `CC1=NN(c2ccccc2)C(=O)C1`, the Potency result in assay [2] was “inactive”. The molecule was classed as inactive in assay [7], in assay [8], in assay [4] and in assay [6].

Regarding `CC(=O)Oc1ccccc1C(=O)Nc1ncc([N+](=O)[O-])s1`, in assay [5], the activation was -4.89%.

In the case of `Cc1cc(NS(=O)(=O)c2ccc(N)cc2)no1`, the result in assay [4] and in assay [6] was inactive. In assay [5], the activation was 9.43%.

`COc1ccc(C(=O)CC(=O)c2ccc(C(C)(C)C)cc2)cc1`: the Potency entry in assay [2] was “inactive”.

In the case of `O=C(O)c1cc(=O)[nH]c(=O)[nH]1`, the Potency entry in assay [2] was “inactive”. For the same molecule, the activation in assay [5] was -4.81%.

Regarding `Cc1ncc([N+](=O)[O-])n1CCO`, the result in assay [8] was inactive.

In the case of `COC(=O)Nc1nc2ccc(Sc3ccccc3)cc2[nH]1`, in assay [2], the Potency entry is “inactive”.

Regarding `CNCC[C@H](Oc1cccc2ccccc12)c1cccs1`, the Potency entry in assay [2] is “inactive”.

As to `Cc1noc(NS(=O)(=O)c2ccc(N)cc2)c1C`, the Potency result in assay [2] is “inactive”. Besides, the outcome in assay [7], in assay [8] and in assay [4] was inactive.

`CCCCOc1ccc(CC(=O)NO)cc1`: in assay [2], the Potency entry is “inactive”.

Regarding `CC[C@H](NC(C)C)[C@H](O)c1ccc(O)c2[nH]c(=O)ccc12`, the Potency result in assay [2] is “inactive”. Further, the call in assay [7] was inactive.

With `COc1ccc2cc3[n+](cc2c1OC)CCc1cc2c(cc1-3)OCO2`, the activation in assay [5] is 1.14%.
